PubChem BioAssay (NCI)
About 83,000 compounds went through this panel and 20% of them were active in at least one assay; those are over-represented in the sample as a whole.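 Method: cells in 96-well plates; compound added at one concentration; 48 h incubation; percent growth measured; values under 10 scored active.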 The source made the active and inactive calls.

Assays:
Assay in all cases: NCI-60 one-dose screen, 48 h (100 = growth as untreated, 0 = no growth, -100 = all killed)
Settings in all cases: 10 µM unless noted
NCI-H23 lung = test system: NCI-H23 lung
NCI-H226 lung = test system: NCI-H226 lung
NCI-H322M lung = test system: NCI-H322M lung
HOP-62 NSCLC = test system: HOP-62 NSCLC
NCI-H460 lung = test system: NCI-H460 lung
HOP-92 NSCLC = test system: HOP-92 NSCLC
NCI-H522 lung = test system: NCI-H522 lung
A549/ATCC NSCLC = test system: A549/ATCC NSCLC
786-0 renal = test system: 786-0 renal
COLO 205 colon = test system: COLO 205 colon

Measured: growth

Nc1nc2c(c3ncccc13)C(c1ccccc1)Cc1ncccc1-2 (stereo not given)
inactive: NCI-H23 lung 83.3% | NCI-H226 lung 88.4% | NCI-H322M lung 102% | HOP-62 NSCLC 72.1% | NCI-H460 lung 92% | HOP-92 NSCLC 96.1% | NCI-H522 lung 42.9% | A549/ATCC NSCLC 72.3% | 786-0 renal 104% | COLO 205 colon 87.8%

CCn1c(CN2CCN(Cc3ccccc3)CC2)nc2cc(NC(=O)c3cccs3)ccc21
active: NCI-H23 lung -39% | NCI-H226 lung -35.5% | NCI-H322M lung -69% | HOP-62 NSCLC -81.6% | NCI-H460 lung -69.9% | HOP-92 NSCLC -72.3% | NCI-H522 lung -64.4% | A549/ATCC NSCLC -72.9% | 786-0 renal -67.8% | COLO 205 colon -91.3%

CC1C2CCC(C2)C1COCCOCCO (stereo not given)
inactive: NCI-H23 lung 107% | NCI-H226 lung 104% | NCI-H322M lung 109% | HOP-62 NSCLC 108% | NCI-H460 lung 112% | HOP-92 NSCLC 105% | NCI-H522 lung 96% | A549/ATCC NSCLC 92% | 786-0 renal 104% | COLO 205 colon 121%

C/C(=C\C(=N\N=C(N)N)c1ccc(Cl)cc1)c1ccc(Cl)cc1
active: NCI-H23 lung -71.5% | NCI-H226 lung -69.6% | NCI-H322M lung -36% | HOP-62 NSCLC -86.3% | NCI-H460 lung -66.8% | HOP-92 NSCLC -77% | NCI-H522 lung -88.4% | A549/ATCC NSCLC -81.3% | 786-0 renal -70.3% | COLO 205 colon -90.2%

Cc1cc(-c2nnc(/C=C/c3ccc4c(c3)OCO4)o2)n[nH]1
inactive: NCI-H23 lung 77.7% | NCI-H226 lung 95.2% | NCI-H322M lung 66.5% | HOP-62 NSCLC 78.5% | NCI-H460 lung 84.3% | HOP-92 NSCLC 80.7% | NCI-H522 lung 15.2% | A549/ATCC NSCLC 58.7% | 786-0 renal 97.2% | COLO 205 colon 61.6%

O=C(C(Br)C(Br)c1ccccc1)C(Br)C(Br)c1ccccc1 (stereo not given)
active: NCI-H23 lung 8.99% | NCI-H226 lung -36.5% | HOP-62 NSCLC 3.69% | HOP-92 NSCLC -60.7% | NCI-H522 lung -90.6% | 786-0 renal -62.7% | COLO 205 colon -47.8%
inactive: NCI-H322M lung 84.2% | NCI-H460 lung 64% | A549/ATCC NSCLC 29.4%

COc1cc(/C=C/c2ccc3c(Br)cc(Br)c(O)c3n2)ccc1O
active: NCI-H460 lung 3.91% | NCI-H522 lung -38.2%
inactive: NCI-H23 lung 36.9% | NCI-H226 lung 67.7% | NCI-H322M lung 40.5% | HOP-62 NSCLC 33% | HOP-92 NSCLC 16.6% | A549/ATCC NSCLC 14.2% | 786-0 renal 32.6% | COLO 205 colon 58%

CCSc1ccc([C@@H]2[C@@H](O)C(=O)N2c2cc(OC)c(OC)c(OC)c2)cc1
inactive: NCI-H23 lung 34% | NCI-H226 lung 50.7% | NCI-H322M lung 39.4% | HOP-62 NSCLC 22.6% | HOP-92 NSCLC 101% | A549/ATCC NSCLC 20.8% | 786-0 renal 14%
active: NCI-H460 lung 5.97% | NCI-H522 lung 6.56% | COLO 205 colon -48.8%

O=C(Nc1ccc(Cl)c(C(F)(F)F)c1)c1ccc(Nc2ccc(Cl)nn2)cc1
inactive: NCI-H23 lung 48.4% | NCI-H226 lung 84.2% | NCI-H322M lung 92.9% | HOP-62 NSCLC 86.1% | NCI-H460 lung 74% | HOP-92 NSCLC 82.8% | NCI-H522 lung 62% | A549/ATCC NSCLC 44.3% | 786-0 renal 50.9% | COLO 205 colon 81.6%

C#CC[C@@H]1C[C@]2(C)[C@H]3CC=C4[C@H]5CC(C)(C)CC[C@]5(C(=O)NCCCCN)CC[C@@]4(C)[C@]3(C)CC[C@H]2C(C)(C)[C@H]1OC(C)=O
inactive: NCI-H23 lung 78.9% | NCI-H226 lung 90.3% | NCI-H322M lung 36% | HOP-62 NSCLC 92.2% | NCI-H522 lung 70.1% | A549/ATCC NSCLC 27.8%
active: NCI-H460 lung -27.6% | HOP-92 NSCLC 2.98% | 786-0 renal 6.69% | COLO 205 colon -49.7%

COc1ccc([C@@H]2[C@@H](Oc3ccccc3)C(=O)N2c2cc(OC)c(OC)c(OC)c2)cc1F
active: NCI-H460 lung 7.22% | NCI-H522 lung -26.1% | 786-0 renal 5.88% | COLO 205 colon -41.2%
inactive: NCI-H23 lung 16.5% | NCI-H226 lung 41.5% | NCI-H322M lung 33.4% | HOP-62 NSCLC 14% | HOP-92 NSCLC 42% | A549/ATCC NSCLC 13.4%

COc1cc(C2CC(c3ccc(Cl)cc3)=NN2C=O)ccc1OS(=O)(=O)c1ccc(C)cc1 (stereo not given)
inactive: NCI-H23 lung 83.5% | NCI-H226 lung 84.5% | NCI-H322M lung 97% | HOP-62 NSCLC 96.6% | NCI-H460 lung 91% | HOP-92 NSCLC 85.1% | NCI-H522 lung 82.7% | A549/ATCC NSCLC 78.8% | 786-0 renal 88.4% | COLO 205 colon 100%

CC(=O)c1cc(C(=O)c2ccc3c(c2)Sc2ccccc2N3)c2c(C)cccn12
active: NCI-H460 lung 6.41% | 786-0 renal 4.46% | COLO 205 colon -43.7%
inactive: NCI-H23 lung 27% | NCI-H226 lung 47.8% | NCI-H322M lung 37.4% | HOP-62 NSCLC 19.1% | HOP-92 NSCLC 94% | NCI-H522 lung 12.5% | A549/ATCC NSCLC 19.5%

CCN(C(=O)Nc1cccc2ccccc12)c1ccccc1
inactive: NCI-H23 lung 98.3% | NCI-H226 lung 98.1% | NCI-H322M lung 102% | HOP-62 NSCLC 93.6% | NCI-H460 lung 115% | HOP-92 NSCLC 96.3% | NCI-H522 lung 100% | A549/ATCC NSCLC 98.7% | 786-0 renal 106% | COLO 205 colon 105%
